KDM4E inh: qHTS Assay for Inhibitors of Human Jumonji Domain Containing 2E (JMJD2E); Potency, µM (titrated, usually from 57.1 µM), hits mostly inhibitors; JMJD2E catalytic domain, FDH-coupled NADH fluorescence (FDH is formaldehyde dehydrogenase); 230,000 tested, 1.6% active; AID 2147, 2009; active = well fitted inhibition curve with a large enough effect, not every such curve was filed as active; inconclusive = small, poorly fitted or top-dose-only effect, or another doubt; inactive = no such curve, though single readings can be large or run the other way; also: nearly all actives have a fitted effect of over 50% in size
BLM inh: qHTS Assay for Inhibitors of Bloom's syndrome helicase (BLM); AID 2528, 2010; Potency, µM (doses to about 56.1 µM), most hits filed as inhibitors; RecQ-like DNA helicase BLM (Homo sapiens), P54132; recombinant BLM DNA unwinding, fluorescence dequenching; 350,000 tested, 0.2% active; also: nearly all actives have a fitted effect of over 35% in size
Target sequence (P54132 whole entry, looked up): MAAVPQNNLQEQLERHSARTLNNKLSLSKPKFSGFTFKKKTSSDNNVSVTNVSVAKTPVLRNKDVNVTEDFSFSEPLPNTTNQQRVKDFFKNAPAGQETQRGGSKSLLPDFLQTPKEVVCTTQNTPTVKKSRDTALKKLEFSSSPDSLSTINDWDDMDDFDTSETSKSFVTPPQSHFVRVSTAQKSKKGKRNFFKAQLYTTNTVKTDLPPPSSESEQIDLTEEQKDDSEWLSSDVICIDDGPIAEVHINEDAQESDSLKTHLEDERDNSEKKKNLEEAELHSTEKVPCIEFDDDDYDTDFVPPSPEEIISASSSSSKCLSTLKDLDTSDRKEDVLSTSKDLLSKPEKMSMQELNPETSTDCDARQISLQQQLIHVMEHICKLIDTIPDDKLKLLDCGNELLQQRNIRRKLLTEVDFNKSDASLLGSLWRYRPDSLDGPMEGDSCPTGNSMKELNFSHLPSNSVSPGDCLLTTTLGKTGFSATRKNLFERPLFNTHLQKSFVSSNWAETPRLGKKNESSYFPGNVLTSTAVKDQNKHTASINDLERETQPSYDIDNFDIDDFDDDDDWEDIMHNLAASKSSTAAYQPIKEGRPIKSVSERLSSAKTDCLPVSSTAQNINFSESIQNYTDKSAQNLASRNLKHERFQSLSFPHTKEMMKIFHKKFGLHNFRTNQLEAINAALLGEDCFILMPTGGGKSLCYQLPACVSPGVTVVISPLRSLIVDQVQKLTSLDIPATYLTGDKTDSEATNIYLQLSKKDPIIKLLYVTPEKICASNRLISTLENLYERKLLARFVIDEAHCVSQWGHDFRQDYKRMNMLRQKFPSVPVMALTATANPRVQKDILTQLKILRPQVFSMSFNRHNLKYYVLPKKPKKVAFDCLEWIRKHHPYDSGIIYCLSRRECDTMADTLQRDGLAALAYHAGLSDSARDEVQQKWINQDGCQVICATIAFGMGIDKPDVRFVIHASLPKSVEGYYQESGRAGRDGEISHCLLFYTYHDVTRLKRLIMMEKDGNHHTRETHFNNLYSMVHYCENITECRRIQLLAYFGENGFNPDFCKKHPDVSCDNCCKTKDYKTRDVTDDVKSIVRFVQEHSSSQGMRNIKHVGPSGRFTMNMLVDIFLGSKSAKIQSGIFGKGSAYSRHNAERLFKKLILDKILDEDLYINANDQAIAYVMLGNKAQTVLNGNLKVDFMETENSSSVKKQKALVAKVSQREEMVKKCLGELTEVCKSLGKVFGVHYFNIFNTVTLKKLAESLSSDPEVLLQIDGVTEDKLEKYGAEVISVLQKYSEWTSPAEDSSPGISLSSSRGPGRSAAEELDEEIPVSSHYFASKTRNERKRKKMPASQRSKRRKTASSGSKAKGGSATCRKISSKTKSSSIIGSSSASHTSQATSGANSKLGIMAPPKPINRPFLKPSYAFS
L3MBTL1 inh: qHTS Assay for the Inhibitors of L3MBTL1 | Lethal(3)malignant brain tumor-like protein 1 (Homo sapiens), Q9Y468 | AlphaScreen L3MBTL1–H3K9me1 peptide binding | Potency, µM (series often up to 57.1 µM), actives largely listed as inhibitors | 230,000 tested, 0.66% active | AID 485360, 2010; also: nearly all actives have a fitted effect of over 60% in size
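L3MBTL1 50 nM + b-AHA-H3(1-15)K9me1 75 nM, 30 min RT; compound added, 30 min RT; streptavidin donor/Ni-chelate acceptor beads 10 ug/mL each final, 30 min RT dark; AlphaScreen read.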
APEX1 inh: qHTS Assay for Inhibitors of the Human Apurinic/apyrimidinic Endonuclease 1 (APE1); DNA repair nuclease/redox regulator APEX1 (Homo sapiens), P27695; recombinant APE1, TAMRA/BHQ-2 abasic DNA cleavage fluorescence; Potency, µM (series often up to 65.8 µM), actives largely listed as inhibitors; 350,000 tested, 0.35% active; also: nearly all actives have a fitted effect of over 55% in size
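Step 1: APE1 (0.75 nM) with compound, 15 min RT. Step 2: add 50 nM fluorophore/quencher THF duplex. Step 3: three fluorescence reads 60 s apart (525/598 nm); read 3 minus read 1 = reaction progress.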
TDP1 block: qHTS Assay for Inhibitors of Tyrosyl-DNA Phosphodiesterase (TDP1) | Potency, µM (top dose mostly 130 µM), hits mostly inhibitors | 350,000 tested, 0.28% active | AID 485290, 2010 | recombinant TDP1, AlphaScreen DNA substrate cleavage; also: nearly all actives have a fitted effect of over 40% in size
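Recombinant human Tdp1 (E. coli-expressed, 1 nM final) preincubated with compounds 15 min at room temperature, then 5'-biotin/3'-phosphotyrosine-FITC DNA substrate (15 nM final) added for 5 min. AlphaScreen beads (10 ug/ml final) added 10 min; cleavage lowers signal.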
RECQ1 helicase: qHTS Assay for Inhibitors of RecQ-Like Dna Helicase 1 (RECQ1) | RECQ1 DNA unwinding, red fluorescence kinetic read | Potency, µM (top dose mostly 57.3 µM), usual class: inhibitors | 240,000 tested, 0.54% active; also: nearly all actives have a fitted effect of over 30% in size
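50 nM RECQ1T1 preincubated 15 min with compound in Tris pH 8.0 buffer with MgCl2, DTT, Tween-20 and 2.5 ug/ml poly(dI-dC); started with 200 nM TAMRA/BHQ-2 forked duplex and 2 mM ATP. Unwinding read as fluorescence (525/598 nm), two reads 2 h apart.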
Hits are given with their value; 0 = inactive; ? = inconclusive; - = not tested or not shown; ! = repeats disagree; [ ] = dose if it differs, or a comment. The full list was thinned out, with hits kept by preference. Unless noted, calls follow the shape of the dose curve; as a rule, active = well fitted curve in the direction sought with a large enough effect; inconclusive = small, poorly fitted or top-dose-only effect, or another doubt; inactive = no such curve, though single readings can be large; an effect the other way counts as inactive or inconclusive.

SMILES	KDM4E inh	BLM inh	L3MBTL1 inh	APEX1 inh	TDP1 block	RECQ1 helicase
COc1cc([N+](=O)[O-])cc(/C=N/NC(=O)c2cncc(Br)c2)c1O	14.1µM	0	?	0	0	0
O=C(O)c1ccccc1-c1c2cc(Br)c(=O)c(Br)c-2oc2c(Br)c(O)c(Br)cc12	-	28µM	-	?	0	32µM
Cc1ccc(O)c(N=NC2=C(O)CC(C)(C)CC2=O)c1	0.56µM	0	28µM	0	0	0
CCOc1ccccc1NC(=O)CN1CCCCCC1	-	0	0	0	14µM	-
C[n+]1nc(Nc2cccc3ccccc23)sc1-c1ccc(C(=O)O)cc1	8.9µM	0	-	0	0	0
O=C(O)/C=C/c1ccc(/C=C/C(=O)O)cc1	-	-	-	0	0	0
O=C(N/N=C/c1cn(-c2cccs2)nc1-c1ccccc1)c1ccccc1O	0	20µM	0	0	0	0
CC(=O)NCCc1ccc(O)c(O)c1	18µM	-	-	0	0	0
O=C(O)C1CC=CCC1C(=O)N1CCc2ccccc21 (centres undefined)	0	0	0	?	22µM	0
CCCC1=NN2C(=N)/C(=C\c3cc(C)n(-c4cccc(C)c4)c3C)C(=O)N=C2S1	8.9µM	0	0	0	0	0
CCn1nc(-c2ccccc2C)nc2c(=O)n(C)c(=O)nc1-2	-	-	-	-	0	-
C#CCOCCOCCOCCNc1nc(N2CCN(C(=O)[C@H](CCCCN)n3cc(C(N)CO)nn3)CC2)nc(N2CCN(C(=O)[C@H](CCC(=O)O)n3cc(C(N)CC(C)C)nn3)CC2)n1 (some centres undefined)	20µM	0	-	0	?	0
Nc1c(C(=O)O)sc2nc(-c3ccccc3)cc(-c3ccc(Cl)cc3)c12	0	0	0	0	71µM	0
Cc1ccc(S(=O)(=O)N/N=C/c2ccc(O)c(O)c2)cc1[N+](=O)[O-]	28µM	0	0	0	0	0
CCOC(=O)c1cc(C(=O)OCC)c(=O)[nH]c1C	0	0	0	?	0	0
COc1ccc2c(c1)[N+](C)(C)C(C)(C)C=C2C	20µM	0	-	0	0	0
O=C(CNC(=O)c1ccc(S(=O)(=O)N2CCCC2)cc1)N/N=C/c1ccc(Cl)cc1	0	0	0	0	0	0
C=CCN1c2ccccc2[C@]23C[C@@H](C(=O)OC)N(S(=O)(=O)c4ccc(C)cc4)C2=NC(C(=O)OC)=C(C(=O)OC)[C@H]13	0[11.4 µM]	0[12.4 µM]	-	0[12.4 µM]	0[21 µM]	0[11.5 µM]
COc1ccc(-c2nn(C)c3sc(C(=O)Nc4cccc(F)c4)cc23)cc1OC	-	0	-	-	0	-
O=C1NCC(O)=C1C=Nc1ccccc1O	18µM	0	0	0	0	0
COc1cc(/C=C/c2nc3cc(Cl)ccc3c(=O)n2-c2ccc(C)cc2C)cc(OC)c1OC	-	0	-	-	0	-
COCCNC(=O)CCCn1c(SCC(=O)c2ccc(Br)cc2)nc2c(sc3ccccc32)c1=O	-	0	-	-	0	-
N#C/C(=C\c1ccc(O)c(O)c1)C(=O)NCCc1ccccc1	14µM	-	0	0	0	?
CCOC(=O)C(=Cc1ccc(-n2ccnc2)cc1)C(=O)OCC	11µM	0	-	0	0	0
CCCC(=O)Nc1nc2c(s1)CC(C(C)(C)C)CC2 (centres undefined)	-	0	-	-	0	-
SMILES	KDM4E inh	BLM inh	L3MBTL1 inh	APEX1 inh	TDP1 block	RECQ1 helicase
O=C(CSc1nnc(CNc2ccc(F)cc2)n1Cc1ccccc1)NCc1ccccc1	0	0	0	0	0	0
NC(=O)c1oc2ccccc2c1NC(=O)c1ccc(F)cc1	0	0	0	0	0	0
COc1ccc(/C=N/Nc2cc(C)nc3ccc(OC)cc23)c(OC)c1	-	25µM	0	27µM	0	-
C=CCN(CC=C)C(=S)Nc1ccc2nsnc2c1	?	3.5µM	8.9µM	0	0	0
CC[C@H](C)[C@H](NC(=O)[C@H](CCC(=O)O)NC(=O)[C@H](CO)NC(=O)[C@@H](NC(=O)[C@@H](N)CO)C(C)C)C(=O)N[C@@H](CCC(N)=O)C(=O)N[C@@H](CC(C)C)C(=O)N[C@@H](CCSC)C(=O)N[C@@H](Cc1cnc[nH]1)C(=O)N[C@@H](CC(N)=O)C(=O)N[C@@H](CC(C)C)C(=O)NCC(=O)N[C@@H](CCCCN)C(=O)N[C@@H](Cc1cnc[nH]1)C(=O)N[C@@H](CC(C)C)C(=O)N[C@@H](CC(N)=O)C(=O)N[C@@H](CO)C(=O)N[C@@H](CCSC)C(=O)N[C@@H](CCC(=O)O)C(=O)N[C@@H](CCCNC(=N)N)C(=O)N[C@H](C(=O)N[C@@H](CCC(=O)O)C(=O)N[C@@H](Cc1c[nH]c2ccccc12)C(=O)N[C@@H](CC(C)C)C(=O)N[C@@H](CCCNC(=N)N)C(=O)N[C@@H](CCCCN)C(=O)N[C@@H](CCCCN)C(=O)N[C@@H](CC(C)C)C(=O)N[C@@H](CCC(N)=O)C(=O)N[C@@H](CC(=O)O)C(=O)N[C@H](C(=O)N[C@@H](Cc1cnc[nH]1)C(=O)N[C@@H](CC(N)=O)C(=O)N[C@@H](Cc1ccccc1)C(=O)N[C@H](C(=O)N[C@@H](C)C(=O)N[C@@H](CC(C)C)C(=O)NCC(=O)O)C(C)C)C(C)C)C(C)C	-	0	-	0	0	0
O=C(CSc1cccc[n+]1[O-])c1cc2ccccc2o1	32µM	0	0	0	0	0
O=C(Nc1ccc2[nH]c(=S)sc2c1)c1ccccc1	0	0	0	0	0	0
O=C(/C=C/c1ccc(O)c(O)c1)O[C@@H](C(=O)O)[C@@H](OC(=O)/C=C/c1ccc(O)c(O)c1)C(=O)O	-	-	-	?	-	0
Oc1c(CN2CCc3ccccc3C2)cc(Cl)c2cccnc12	22µM	0	-	0	0	0
O=C1CSc2ccc(S(=O)(=O)NCc3ccccc3Cl)cc2N1	-	0	-	0	0	-
O/C=c1\ccc2cccc3nc(C(F)(F)F)nc1c23	-	14µM	-	0	-	-
Clc1cccc(Cl)c1C1Nc2cccc3cccc(c23)N1	-	0	14µM	0	0	-
CCOc1ccc(NC(=O)CC2C(=O)N(c3ccc(F)cc3)C(=O)N2CCc2sccc2C)cc1 (centres undefined)	-	0	-	-	0	-
O=C1CN(C(=O)/C=C/c2ccco2)c2ccccc2N1	0	0	0	?	45µM	0
CSc1ccc(C2C(C#N)=C(N)N(c3ccccc3)C3=C2C(=O)CCC3)cc1 (centres undefined)	?	0	-	0	0	0
O=C1NCCNC(=O)c2ccccc2OCCOc2ccccc21	0	0	0	0	0	0
CCN(c1ccccc1)S(=O)(=O)c1ccc2[nH]cc(C(=O)N3CCOCC3)c(=O)c2c1	?	0	0[11.4 µM]	?	50µM	0
O=C(c1coc(=O)c(Br)c1)N1CCCc2ccccc21	?	?	?	?	-	35µM
COc1cc(/C=C/c2ccccc2)oc(=O)c1	-	-	-	0	0	0
COc1ccc(/C=C(\C#N)C(=O)NCc2ccccc2)cc1O	-	0	-	0	0[0.0935 µM]	-
Cc1cccc(NC(=O)CN(C)S(=O)(=O)c2cccc3nsnc23)c1C	0	0	0	0	0	0
CCn1cc(CN2CCC(n3nccc3NC(=O)c3ccc4c(c3)OCO4)CC2)c(C)n1	-	0	-	0	1.8µM	-
CCOc1ccc2c(c1)[N+](C)(C)C(C)(C)C=C2C	0	0	0	0	0	0
Cn1cc(/C=C2\SC(=S)N(NC(=O)c3cccc(Cl)c3)C2=O)c2ccccc21	0	0	-	0	-	0
